Compounds without any hit were thinned out: in the full panel of roughly 83,000, 20% have a hit.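 The endpoint reported here, percent growth, reads 100 for growth as untreated, 0 for no net growth and -100 for all cells dead.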 A number with no mark means an inactive call. Activity calls are given as the source filed them. How the source made its calls: active means growth percent below 10; inactive means the rest.

This assay concerns HL-60(TB) leukemia. Kind of assay: NCI-60 one-dose screen, 48 h (100 = growth as untreated, 0 = no growth, -100 = all killed). Particulars: 10 µM unless noted.
Regarding `O=C(N/N=C\c1cc(Cl)ccc1O)N/N=C/c1cc(Cl)ccc1O`, the growth was 6.64% (active).

As for `CCCCN1CCCCn2c1nc1c2c(=O)n(C)c(=O)n1C`, the growth is 108%.

As to `OC(c1cc2cc(Cl)ccc2c2cc(C(F)(F)F)ccc12)C1CCCCN1` (stereo not given), the growth was -61.1% (active).

As to `Cc1ccccc1NC(=O)CN(C)C`, the growth is 87.9%.

For the molecule `CCOC(=O)c1cc(N)nc2ccccc12`, the growth is 104%.

Consider `CCCCCCCCCc1ccc(OC(C)=O)cc1`, for which the growth was 108%.

As for `COc1cccc(-c2nn(-c3ccccc3)cc2-c2ccnc(NCCCNS(=O)(=O)c3ccc(Br)cc3)c2)c1`, the growth was 43.3%.

On to `CCC1CCc2nc3sc(C(=O)Nc4ccccc4F)c(N)c3cc2C1` (stereo not given), for which the growth is 21.5%.

For the molecule `Nc1nc2ccc(CNc3ccc(C(=O)NC(CC(=O)O)C(=O)O)cc3)cc2c(=O)[nH]1` (stereo not given), the growth was 4.48% (active).

Turning to `COc1cc(C(=O)/C=C/c2sc(Cl)nc2Cl)cc(OC)c1OC`, the growth was 23.4%.

`CCSc1ccc2c(c1)N(CCCN1CCN(C)CC1)c1ccccc1S2`: the growth is 37.1%.

As to `CCCCCCCCCCCC(=O)OC(C)C(=O)NCCCC` (stereo not given), the growth is 99.4%.

Consider `O=C(NCCOCCOCCNc1cccc2c1C(=O)N(C1CCCNC1=O)C2=O)c1cc2c(o1)C(=O)c1ccccc1C2=O` (stereo not given), for which the growth was -1.81% (active).

For `CN1CCN(CCCOc2ccc3ncnc(Nc4ccc(Oc5cccc(F)c5)c(Cl)c4)c3c2)CC1`, the growth was -47.3% (active).

`O=C(N/N=C/c1ccccc1SSc1ccccc1/C=N/NC(=O)c1ccccc1)c1ccccc1`: the growth is 3.4% (active).

Regarding `O=C1/C(=C\c2ccc(F)cc2)CN(C(=O)c2ccccc2F)C/C1=C\c1ccc(F)cc1`, the growth is -4.26% (active).

Regarding `O=C1/C(=C/c2ccc(OCCCOc3ccc(Cl)cc3)cc2)N=C2SCCCN12`, the growth was 93%.

As to `CCN(CC)c1ccc2cc(C(Nc3ccc(Br)c(C(F)(F)F)c3)c3nnnn3C(C)(C)C)c(=O)oc2c1` (stereo not given), the growth was 93%.

As to `NNc1ccc(Cl)cc1Cl`, the growth was 8.29% (active).

Turning to `CC(=O)c1cccc(N(C)S(=O)(=O)c2ccc(C)cc2)c1`, the growth is 88.8%.

In the case of `CCCCn1c(-c2cccc(OC)c2)nc2cc(OC)c(OC)cc2c1=O`, the growth was 78.3%.

`Sc1ccc(Nc2c3ccccc3nc3ccccc23)cc1`: the growth is 31.7%.

In the case of `O=C(CN1CCN(C(=O)c2ccccc2)CC1)Nc1ccccc1SCc1ccccc1`, the growth was 80.5%.

As to `Clc1ccc(-c2cc(-c3ccccc3)nc(NCCNc3ccnc4cc(Cl)ccc34)n2)cc1`, the growth was -31.9% (active).

As to `c1cc(-c2ccc3c(c2)OCO3)n2nccc2n1`, the growth was 98.4%.

For the molecule `COc1ccc(-c2onc(N)c2-c2cc(OC)c3c(c2)OCO3)cc1`, the growth was -31.4% (active).

With `CCCCCCCCO/N=C\c1c2c(O)c3c(O)c(C)c4c(c3c1O)C(=O)C(C)(O/C=C\C(OC)C(C)C(OC(C)=O)C(C)C(O)C(C)C(O)C(C)/C=C\C=C(\C)C(=O)N2)O4` (stereo not given), the growth is -10.2% (active).

For the molecule `CC(=O)N(C(C)=O)c1ccc(C)cc1`, the growth is 92.9%.

Take `N#CC1(C#N)C(c2cccs2)NC(c2cccs2)C1(C#N)C#N` (stereo not given): the growth is 99%.

`Nc1nc(NC2CC2)c2ncn(C3C=CC(CO)C3)c2n1` (stereo not given): the growth is 86.6%.

Turning to `c1ccc2[nH]c(-c3ccc(Nc4nc(N5CCCCC5)nc(N5CCOCC5)n4)cc3)nc2c1`, the growth is -22.7% (active).

On to `C#CCNC(=O)[C@]1(C)CC[C@]2(C)CC[C@@H]3C(=CC[C@H]4[C@@]3(C)CC[C@H]3C(C)(C)C(=O)CC[C@]43C)[C@@H]2C1`, for which the growth was 56.2%.

Take `CCc1nc2cc(/C=C/C(=O)NO)ccc2c(=O)n1CCc1ccc(OC)cc1`: the growth was 0.921% (active).

In the case of `O=C1C(=O)/C(=C/c2ccccc2)CCCCCC/C1=C/c1ccccc1`, the growth was 46.6%.

For the molecule `CC/C(=C(/c1ccc(Cl)cc1)c1ccc(OCCN2CCCCC2)cc1)c1ccc(Cl)cc1`, the growth was 68.5%.

Turning to `O=C(NC1CC(F)C1)c1cc2cccnc2n1-c1ccc(Cl)c(Cl)c1` (stereo not given), the growth is 97.2%.

Regarding `O=C(/C=C/C12c3ccccc3C(c3ccccc31)C1C(=O)NC(=O)C12)c1ccc(Br)cc1` (stereo not given), the growth is 2.14% (active).

For the molecule `COc1ccccc1CNc1nc(N)nc2[nH]c3ccc(O)cc3c12`, the growth was 34.3%.

With `O=C(/C=C(\Nc1ccccc1)c1ccccc1)c1cn(-c2ccc([N+](=O)[O-])cc2)nn1`, the growth is 114%.

In the case of `C=C(C)CCC(C)N1CCC(N2CCC(C(=O)NCCc3ccccc3)CC2)CC1` (stereo not given), the growth was 27.4%.

Source of the values: PubChem BioAssay (NCI).
